Measured values as given in article PMC5540273 (PLoS ONE, 2017).
Read-outs that look alike come from different tables or passages of the source.

Experiments:
DCAMKL2 = system: T1, DCAMKL2; details: concentration: 1 μM, replicates: in singlicate; n = 1
T1 construct: gene DCLK2

DCAMKL3 = system: T2, DCAMKL3; details: concentration: 1 μM, replicates: in singlicate; n = 1
T2 construct: gene DCLK3

DDR1 = details: concentration: 1 μM, replicates: in singlicate; n = 1
DDR2 = details: concentration: 1 μM, replicates: in singlicate; n = 1
DLK = system: T3, DLK; details: concentration: 1 μM, replicates: in singlicate; n = 1
T3 construct: gene MAP3K12

DMPK2 = system: T4, DMPK2; details: n = 1
T4 construct: gene CDC42BPG

DMPK = details: concentration: 1 μM, replicates: in singlicate; n = 1
DRAK1 = system: T5, DRAK1; details: concentration: 1 μM, replicates: in singlicate; n = 1
T5 construct: gene STK17A

DRAK2 = system: T6, DRAK2; details: concentration: 1 μM, replicates: in singlicate; n = 1
T6 construct: gene STK17B

DYRK1A = details: concentration: 1 μM, replicates: in singlicate; n = 1
[1] = concentration: 1 μM, replicates: in singlicate
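Note: KINOMEscan kinase panel screen.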

| SMILES | %Inh (DCAMKL2) [%] | %Inh (DCAMKL3) [%] | %Inh (DDR1) [%] | %Inh (DDR2) [%] | %Inh (DLK) [%] | %Inh (DMPK2; [1]) [%] | %Inh (DMPK) [%] | %Inh (DRAK1) [%] | %Inh (DRAK2) [%] | %Inh (DYRK1A) [%] | %Inh (DMPK2; 1 µM) [%] |
| --- | --- | --- | --- | --- | --- | --- | --- | --- | --- | --- | --- |
| CC(C)c1nc(-c2cccc(NS(=O)(=O)c3c(F)cccc3F)c2F)c(-c2ccnc(Nc3ccc(N4CCOCC4)nc3)n2)s1 [GSK2008607] | 46 | 82 | 99.3 | 88 | 93.2 | 20 | 0 | 0 | 0 | 0 |  |
| Cc1ccc(S(=O)(=O)Nc2ccc(Nc3nccc(Nc4cccc5[nH]ncc45)n3)cc2)cc1 [GSK581271] | 5 | 21 | 82 | 36 | 0 | 0 | 0 | 61 | 7 | 16 |  |
| COc1cccc(C(=O)Nc2cccc(Oc3ccc4nc(NC(=O)C5CC5)cn4n3)c2)c1 | 17 | 49 | 100 | 99.7 | 18 | 27 | 0 | 0 | 24 | 0 |  |
| CC(=O)N1CCN(c2ccc(Nc3nccc(-c4sc(C(C)C)nc4-c4cccc(NS(=O)(=O)c5cccc(Cl)c5)c4)n3)cn2)CC1 [GSK1660437] | 19 | 52 | 98.2 | 40 | 23 | 0 | 0 | 0 | 0 | 0 |  |
| O=C(Nc1n[nH]c2cc(-c3ccoc3)ccc12)C1CC1 [SB-738481] | 0 | 0 | 0 | 5 | 0 | 24 | 0 | 24 | 0 | 61 |  |
| COC(=O)Nc1nc2cc(Oc3ccc(NC(=O)Nc4cc(C(F)(F)F)ccc4F)cn3)ccc2[nH]1.Cl.Cl [GW681170] | 15 | 3 | 100 | 97.1 | 35 | 0 | 0 | 16 | 0 | 0 |  |
| Cc1cccc(NC(=O)Nc2ccc(Oc3ncnc4ccn(C)c34)cc2)c1 | 0 | 0 | 99.3 | 98.7 | 0 | 0 | 0 | 0 | 0 | 0 |  |
| COc1cccc(-c2ccc3c(NC(=O)C4CC4)n[nH]c3n2)c1 [SB-710903] | 0 | 6 | 0 | 52 | 72 | 0 | 0 | 2 | 4 | 52 |  |
| Fc1ccc(-c2ncn(C3CCNCC3)c2-c2ccnc(Oc3ccc(-c4ccccc4)cc3)n2)cc1 [SB-245391] | 3 | 18 | 2 | 10 | 7 | 86 | 5 | 0 | 15 | 0 |  |
| CCn1c(-c2nonc2N)nc2c(C#CC(C)(C)O)ncc(OCCCCN)c21.O=C(O)C(F)(F)F.O=C(O)C(F)(F)F [GSK507274] | 34 | 98.7 | 0 | 0 | 1 |  | 0 | 0 | 2 | 25 | 0 |
| Cl.c1ccc(-c2ccc3c(Nc4ccc5[nH]ncc5c4)ccnc3c2)nc1 [GW440137] | 0 | 0 | 67 | 3 | 1 | 6 | 0 | 0 | 6 | 21 |  |
| Nc1ncc(-c2ccc3nccc(-c4ccncc4)c3c2)cc1S(=O)(=O)N1CCOCC1 [GSK1627798] | 22 | 0 | 0 | 0 | 32 | 0 | 0 | 0 | 0 | 28 |  |
| COc1ccc(Nc2nccc(NCCNC(=O)c3cc4ccccc4s3)n2)cc1 [GSK1379896] | 0 | 0 | 0 | 15 | 0 | 0 | 0 | 0 | 0 | 0 |  |
| COc1cc(Nc2nccc(-c3c(-c4cccc(NC(=O)c5c(F)cccc5F)c4)nn4ncccc34)n2)cc(OC)c1OC [GSK327238] | 0 | 43 | 100 | 95.2 | 2 | 100 | 8 | 0 | 0 | 23 |  |
| Nc1ncc(-c2cccnc2)c2scc(-c3ccc4c(c3)CCN4C(=O)Cc3ccccc3)c12 [GSK683281] | 1 | 34 | 63 | 0 | 6 | 72 | 4 | 1 | 0 | 23 |  |
| C[C@@H]1CC[C@@H](C(=O)Nc2ccccc2)CN1c1cc(-c2ccc3c(N)n[nH]c3c2)nc(N)n1 [GSK2286062] | 17 | 0 | 1 | 22 | 17 | 0 | 0 | 18 | 0 | 3 |  |

| SMILES | %Inh (DCAMKL2) [%] | %Inh (DCAMKL3) [%] | %Inh (DDR1) [%] | %Inh (DDR2) [%] | %Inh (DLK) [%] | %Inh (DMPK2; [1]) [%] | %Inh (DMPK) [%] | %Inh (DRAK1) [%] | %Inh (DRAK2) [%] | %Inh (DYRK1A) [%] | %Inh (DMPK2; 1 µM) [%] |
| --- | --- | --- | --- | --- | --- | --- | --- | --- | --- | --- | --- |
| NCCCC(NC(=O)c1cc(Br)c(-c2ccnc3[nH]ccc23)s1)c1ccccc1.O=C(O)C(F)(F)F.O=C(O)C(F)(F)F (centres unmarked) [GSK1287544] | 3 | 0 | 0 | 2 | 17 | 94.2 | 28 | 61 | 0 | 48 |  |
| Cl.Cl.NCC(C(=O)Nc1cc(Br)c(-c2ccnc3[nH]ccc23)s1)c1ccccc1 (centres unmarked) [GSK1269851] | 3 | 0 | 0 | 0 | 4 | 0 | 27 | 98.8 | 0 | 50 |  |
| Cc1ccc(C(=O)N2CC[C@@H](O)C2)cc1-n1c(C)cc(OCc2ccc(F)cc2F)c(Br)c1=O | 0 | 0 | 99 | 94.6 | 0 | 0 | 0 | 0 | 0 | 0 |  |
| O=C(Nc1cccc(Oc2ccc3nc(NC(=O)C4CC4)cn3n2)c1)c1ccccc1C(F)(F)F | 0 | 0 | 98.9 | 88 | 7 | 17 | 0 | 0 | 21 | 12 |  |
| O=C(Nc1n[nH]c2nc(-c3ccc(O)cc3)ccc12)C1CC1 [SB-710363] | 0 | 76 | 0 | 27 | 0 | 0 | 0 | 93.4 | 26 | 62 |  |
| COc1cccc(NC(=O)NC2CCN(c3ccnc(Nc4cc(OC)c(OC)c(OC)c4)n3)C2)c1 (centres unmarked) [GSK1379763] | 0 | 0 | 22 | 24 | 46 | 27 | 0 | 0 | 0 | 0 |  |
| CCS(=O)(=O)c1ccc(OC)c(Nc2nccc(-c3c(-c4cccc(NC(=O)c5c(F)cccc5F)c4)nn4ncccc34)n2)c1 [GSK326180] | 0 | 1 | 90 | 8 | 0 | 78 | 0 | 0 | 1 | 12 |  |
| CCn1c(-c2nonc2N)nc2c(C#CC(C)(C)O)nc(OC[C@H](N)c3ccccc3)cc21 [GSK943949] | 0 | 19 | 4 | 12 | 0 | 0 | 0 | 13 | 19 | 4 |  |
| CC(C)(C)c1ccc2nccc(Nc3cccc(O)c3)c2c1 [GW856795] | 0 | 0 | 62 | 47 | 16 | 0 | 3 | 5 | 1 | 0 |  |
| COc1ccc(CNC(=O)NC2CCN(c3ccnc(Nc4ccc(F)cc4)n3)CC2)cc1 [GSK1379788] | 0 | 5 | 0 | 32 | 34 | 0 | 0 | 0 | 0 | 0 |  |
| COc1cc(Nc2nccc(N3CCC(NC(=O)Nc4cccc(C(C)=O)c4)C3)n2)cc(OC)c1OC (centres unmarked) [GSK1379753] | 0 | 0 | 6 | 8 | 42 | 25 | 0 | 0 | 10 | 14 |  |
| Cc1ccc(C)c(NC(=O)NC2CCN(c3ccnc(Nc4ccc(F)cc4)n3)C2)c1 (centres unmarked) [GSK1379720] | 0 | 3 | 0 | 25 | 0 | 0 | 0 | 10 | 0 | 10 |  |
| C[C@@H](Oc1cc(-n2cnc3cc(-c4ccnc(NCCS(C)(=O)=O)c4)ccc32)sc1C(N)=O)c1ccccc1Cl [GSK907232] | 1 | 0 | 0 | 0 | 12 | 0 | 0 | 0 | 4 | 31 |  |
| O=c1[nH]cc(-c2ccc(N3CCOCC3)cc2)c2sc(-c3cn[nH]c3)cc12 [GSK2276055] | 0 | 0 | 3 | 0 | 0 | 0 | 0 | 35 | 11 | 99.8 |  |
| COc1ccc(-c2coc3ccc(-c4nnc(SCc5ccc(OC)c(C(F)(F)F)c5)o4)cc23)cc1 | 8 | 0 | 2 | 0 | 0 | 0 | 0 | 0 | 0 | 0 |  |
| Cn1cc(-c2[nH]c3cc(NC(=O)[C@H](N)C4CCCCC4)cc4c3c2C=NNC4=O)cn1 | 24 | 99.4 | 0 | 39 | 94.8 | 0 | 82 | 99.6 | 99.9 | 79 |  |
